# Assay results: PubChem BioAssay AID1159580 (chemical genetic matrix, 2015)
# “And” between values parts separate entries of the source, which are not always exact repeats. Equal entries are not always repeated. Screen size: about 5,500 compounds; about 2,000 (36%) were called active. Another 18% or so got no clear call; they are omitted. This is one part of the list. A number with no mark means an inactive call. Cut-off read from the data, not from the text of the source: active = normalized growth mostly below about 0.91 (no sharp cut-off); inconclusive = no clear call, values can overlap the other calls; inactive = mostly above about 0.92.
# Assay: chemical genetic growth profiling, strain panel (AID 1159580);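 note: tested at 20 µM; growth read once vehicle control cultures reached saturation at 30 °C; 1 = growth at the plate median or of vehicle wells; lower values mean less growth of the strain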
# Conditions: S. cerevisiae deletion strains, growth OD
smiles,measurement,setting,value
CC1=CC(=O)C2C(C)(C)CCC[C@]2(C)[C@@]1(O)CCc1ccoc1 (some centres not stated),normalized growth,"locus YAL021C, strain ccr4, hits give low values",0.986
same,normalized growth,"locus YAL026C, strain drs2, hits give low values",1
same,normalized growth,"locus YAL030W, strain snc1, hits give low values",0.984
same,normalized growth,"locus YBL061C, strain skt5, hits give low values",1.02
same,normalized growth,"locus YBR009C, strain hhf1, hits give low values",0.999
same,normalized growth,"locus YBR021W, strain FUR4, hits give low values",1.04
same,normalized growth,"locus YBR023C, strain chs3, hits give low values",0.982
same,normalized growth,"locus YBR171W, strain sec66, hits give low values",0.984
same,normalized growth,"locus YBR229C, strain ROT2, hits give low values",1.01
same,normalized growth,"locus YBR231C, strain swc5, hits give low values",1.03
same,normalized growth,"locus YBR279W, strain paf1, hits give low values",0.975
same,normalized growth,"locus YCL011C, strain gbp2, hits give low values",0.996
same,normalized growth,"locus YCL016C, strain dcc1, hits give low values",0.989
same,normalized growth,"locus YCL029C, strain bik1, hits give low values",0.997
same,normalized growth,"locus YCL061C, strain MRC1, hits give low values",1
same,normalized growth,"locus YCL069W, strain vba3, hits give low values",1.01
same,normalized growth,"locus YCR088W, strain abp1, hits give low values",0.992
same,normalized growth,"locus YDL005C, strain med2, hits give low values",0.988
same,normalized growth,"locus YDL035C, strain GPR1, hits give low values",1.03
same,normalized growth,"locus YDL040C, strain nat1, hits give low values",0.998
same,normalized growth,"locus YDL074C, strain BRE1, hits give low values",0.995
same,normalized growth,"locus YDL101C, strain DUN1, hits give low values",0.998
same,normalized growth,"locus YDL185W, strain tfp1, hits give low values",0.955
same,normalized growth,"locus YDL192W, strain arf1, hits give low values",0.998
same,normalized growth,"locus YDR001C, strain nth1, hits give low values",1.01
same,normalized growth,"locus YDR069C, strain doa4, hits give low values",0.994
same,normalized growth,"locus YDR101C, strain arx1, hits give low values",1.01
same,normalized growth,"locus YDR137W, strain rgp1, hits give low values",0.825 (active)
same,normalized growth,"locus YDR150W, strain NUM1, hits give low values",0.988
same,normalized growth,"locus YDR159W, strain sac3, hits give low values",1.02
same,normalized growth,"locus YDR162C, strain NBP2, hits give low values",1
same,normalized growth,"locus YDR195W, strain ref2",1.08
same,normalized growth,"locus YDR297W, strain sur2, hits give low values",0.991
same,normalized growth,"locus YDR318W, strain mcm21, hits give low values",0.997
same,normalized growth,"locus YDR334W, strain swr1, hits give low values",1.01
same,normalized growth,"locus YDR335W, strain msn5, hits give low values",0.958
same,normalized growth,"locus YDR388W, hits give low values",0.999
same,normalized growth,"locus YDR392W, strain spt3, hits give low values",0.628 (active)
same,normalized growth,"locus YDR502C, strain sam2, hits give low values",0.98
same,normalized growth,"locus YEL003W, strain gim4, hits give low values",1.02
same,normalized growth,"locus YEL037C, strain rad23, hits give low values",1
same,normalized growth,"locus YEL061C, strain CIN8 (second series), hits give low values",0.995
same,normalized growth,"locus YEL061C, strain CIN8, hits give low values",1
same,normalized growth,"locus YER015W, strain faa2, hits give low values",0.99
same,normalized growth,"locus YER016W, strain bim1, hits give low values",0.994
same,normalized growth,"locus YER110C, hits give low values",0.987
same,normalized growth,"locus YER111C, strain swi4, hits give low values",0.999
same,normalized growth,"locus YER155C, strain BEM2 (second series), hits give low values",1.03
same,normalized growth,"locus YER155C, strain BEM2, hits give low values",0.989
same,normalized growth,"locus YER167W, strain BCK2, hits give low values",0.989
same,normalized growth,"locus YFR010W, strain ubp6, hits give low values",1.04
same,normalized growth,"locus YGL078C, strain dbp3, hits give low values",0.966
same,normalized growth,"locus YGL086W, strain mad1, hits give low values",0.995
same,normalized growth,"locus YGL167C, strain pmr1, hits give low values",0.987
same,normalized growth,"locus YGL173C, strain kem1, hits give low values",1.01
same,normalized growth,"locus YGL227W, strain vid30, hits give low values",0.991
same,normalized growth,"locus YGL240W, strain doc1, hits give low values",1.01
same,normalized growth,"locus YGL248W, strain PDE1, hits give low values",1.03
same,normalized growth,"locus YGL253W, strain hxk2, hits give low values",1.03
same,normalized growth,"locus YGR078C, strain PAC10, hits give low values",1.01
same,normalized growth,"locus YGR135W, strain pre9, hits give low values",0.941
same,normalized growth,"locus YGR252W, strain gcn5, hits give low values",1.08
same,normalized growth,"locus YHR013C, strain ard1, hits give low values",0.98
same,normalized growth,"locus YHR027C, strain rpn1, hits give low values",0.99
same,normalized growth,"locus YHR030C, strain SLT2, hits give low values",1.05
same,normalized growth,"locus YHR079C, strain IRE1 (second series), hits give low values",0.972
same,normalized growth,"locus YHR079C, strain IRE1, hits give low values",1.04
same,normalized growth,"locus YHR094C, strain hxt1, hits give low values",0.973
same,normalized growth,"locus YHR129C, strain ARP1, hits give low values",0.989
same,normalized growth,"locus YHR142W, strain chs7, hits give low values",0.96
same,normalized growth,"locus YHR200W, strain rpn10, hits give low values",1
same,normalized growth,"locus YIL066C, strain RNR3, hits give low values",0.998
same,normalized growth,"locus YIL073C, strain SPO22, hits give low values",1.02
same,normalized growth,"locus YIL125W, strain kgd1, hits give low values",0.98
same,normalized growth,"locus YIR030C, strain dcg1, hits give low values",0.976
same,normalized growth,"locus YJL092W, strain hpr5, hits give low values",1
same,normalized growth,"locus YJL095W, strain BCK1 (second series), hits give low values",0.995
same,normalized growth,"locus YJL095W, strain BCK1, hits give low values",1.02 and 1.03
same,normalized growth,"locus YJL115W, strain asf1, hits give low values",0.982
same,normalized growth,"locus YJL129C, strain trk1, hits give low values",0.945
same,normalized growth,"locus YJL134W, strain LCB3, hits give low values",0.99
same,normalized growth,"locus YJL154C, strain vps35, hits give low values",1
same,normalized growth,"locus YJL164C, strain tpk1, hits give low values",0.955
same,normalized growth,"locus YJL166W, strain qcr8, hits give low values",0.995
same,normalized growth,"locus YJL168C, strain set2, hits give low values",0.983
same,normalized growth,"locus YJL187C, strain SWE1 (second series), hits give low values",1
same,normalized growth,"locus YJL187C, strain SWE1, hits give low values",0.992
same,normalized growth,"locus YJR043C, strain POL32, hits give low values",1.08
same,normalized growth,"locus YJR066W, strain TOR1, hits give low values",0.973
same,normalized growth,"locus YJR075W, strain HOC1, hits give low values",0.994
same,normalized growth,"locus YKL009W, strain mrt4, hits give low values",0.981
same,normalized growth,"locus YKL068W, hits give low values",0.968
same,normalized growth,"locus YKL085W, strain MDH1 (second series), hits give low values",0.974
same,normalized growth,"locus YKL085W, strain MDH1, hits give low values",0.974
same,normalized growth,"locus YKL160W, strain elf1, hits give low values",0.975
same,normalized growth,"locus YKL190W, strain CNB1, hits give low values",0.986
same,normalized growth,"locus YKR001C, strain vps1, hits give low values",1.04
same,normalized growth,"locus YKR026C, strain gcn3, hits give low values",1
same,normalized growth,"locus YKR091W, strain srl3, hits give low values",0.991
same,normalized growth,"locus YLL001W, strain dnm1, hits give low values",0.964
same,normalized growth,"locus YLL026W, hits give low values",0.994
same,normalized growth,"locus YLL041C, strain sdh2, hits give low values",0.999
same,normalized growth,"locus YLR027C, strain aat2, hits give low values",0.984
same,normalized growth,"locus YLR039C, strain RIC1, hits give low values",1
same,normalized growth,"locus YLR058C, strain SHM2, hits give low values",1.02
same,normalized growth,"locus YLR102C, strain apc9, hits give low values",0.979
same,normalized growth,"locus YLR113W, strain HOG1, hits give low values",1.02
same,normalized growth,"locus YLR221C, strain rsa3, hits give low values",1.02
same,normalized growth,"locus YLR258W, strain gsy2, hits give low values",0.996
same,normalized growth,"locus YLR262C, strain YPT6 (second series), hits give low values",0.835 (active)
same,normalized growth,"locus YLR268W, strain sec22, hits give low values",1
same,normalized growth,"locus YLR320W, strain mms22, hits give low values",1
same,normalized growth,"locus YLR342W, strain FKS1, hits give low values",0.99
same,normalized growth,"locus YLR357W, strain rsc2, hits give low values",1.04
same,normalized growth,"locus YLR370C, strain arc18, hits give low values",0.996
same,normalized growth,"locus YLR371W, strain rom2, hits give low values",0.983
same,normalized growth,"locus YLR384C, strain iki3, hits give low values",0.982
same,normalized growth,"locus YLR418C, strain cdc73, hits give low values",0.995
same,normalized growth,"locus YML016C, strain PPZ1, hits give low values",0.998
same,normalized growth,"locus YML032C, strain rad52, hits give low values",0.983
same,normalized growth,"locus YML120C, strain ndi1, hits give low values",0.954
same,normalized growth,"locus YML124C, strain tub3, hits give low values",0.993
same,normalized growth,"locus YMR058W, strain fet3, hits give low values",1
same,normalized growth,"locus YMR078C, strain ctf18, hits give low values",0.974
same,normalized growth,"locus YMR125W, strain sto1, hits give low values",0.959
same,normalized growth,"locus YMR129W, hits give low values",0.981
same,normalized growth,"locus YMR205C, strain PFK2, hits give low values",0.922
same,normalized growth,"locus YMR223W, strain ubp8, hits give low values",0.972
same,normalized growth,"locus YMR231W, strain pep5, hits give low values",0.998
same,normalized growth,"locus YMR307W, strain GAS1, hits give low values",1.13
same,normalized growth,"locus YNL067W, strain RPL9B, hits give low values",1
same,normalized growth,"locus YNL071W, strain lat1, hits give low values",0.902 (active)
same,normalized growth,"locus YNL183C, strain NPR1, hits give low values",0.975
same,normalized growth,"locus YNL209W, strain ssb2, hits give low values",0.987
same,normalized growth,"locus YNL233W, strain BNI4, hits give low values",1.03
same,normalized growth,"locus YNL248C, strain rpa49, hits give low values",0.998
same,normalized growth,"locus YNL250W, strain rad50, hits give low values",0.927
same,normalized growth,"locus YNL271C, strain bni1, hits give low values",0.955
same,normalized growth,"locus YNL298W, strain CLA4, hits give low values",0.996
same,normalized growth,"locus YNL307C, strain MCK1, hits give low values",0.986
same,normalized growth,"locus YNL322C, strain KRE1 (second series), hits give low values",0.998
same,normalized growth,"locus YNR049C, strain mso1, hits give low values",1
same,normalized growth,"locus YNR052C, strain pop2, hits give low values",0.979
same,normalized growth,"locus YOL006C, strain TOP1, hits give low values",1.15
same,normalized growth,"locus YOL012C, strain htz1",1.06
same,normalized growth,"locus YOL147C, strain pex11, hits give low values",0.976
same,normalized growth,"locus YOR001W, strain rrp6, hits give low values",1.06
same,normalized growth,"locus YOR061W, strain CKA2, hits give low values",0.993
same,normalized growth,"locus YOR069W, strain VPS5, hits give low values",0.99
same,normalized growth,"locus YOR070C, strain gyp1, hits give low values",0.99
same,normalized growth,"locus YOR080W, strain dia2, hits give low values",1
same,normalized growth,"locus YOR083W, strain WHI5, hits give low values",1.01
same,normalized growth,"locus YOR106W, strain vam3, hits give low values",1
same,normalized growth,"locus YOR136W, strain idh2, hits give low values",0.986
same,normalized growth,"locus YOR144C, strain elg1, hits give low values",0.986
same,normalized growth,"locus YOR184W, strain ser1, hits give low values",1.01
same,normalized growth,"locus YOR231W, strain MKK1, hits give low values",1.03
same,normalized growth,"locus YOR265W, strain rbl2, hits give low values",1.02
same,normalized growth,"locus YOR270C, strain vph1, hits give low values",0.862
same,normalized growth,"locus YOR290C, strain snf2, hits give low values",0.959
same,normalized growth,"locus YOR316C, strain cot1, hits give low values",0.993
same,normalized growth,"locus YPL051W, strain arl3, hits give low values",0.959
same,normalized growth,"locus YPL078C, strain atp4, hits give low values",0.966
same,normalized growth,"locus YPL106C, strain sse1, hits give low values",1.02
same,normalized growth,"locus YPL240C, strain hsp82, hits give low values",1
same,normalized growth,"locus YPL241C, strain CIN2, hits give low values",0.985
same,normalized growth,"locus YPL256C, strain CLN2, hits give low values",1.01
same,normalized growth,"locus YPR119W, strain clb2, hits give low values",0.969
same,normalized growth,"locus YPR141C, strain kar3, hits give low values",0.962
same,normalized growth,"locus YPR163C, strain tif3, hits give low values",0.977
same,normalized growth,"locus YPR167C, strain met16, hits give low values",0.972
same,normalized growth,"strain wtn01, hits give low values",1.01
